# PGC1a acetyl inh = inhibitors of PGC1a acetylation signal, primary screen, cell-based, U2OS, AlphaScreen, inhibitor mode; AlphaScreen anti-acetyl-lysine; with virally co-expressed GCN5 acetyltransferase; inhibition, % at 15.6 µM; actives 0.17% (n = 350,000); AID 651687, 2012;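 active means every replicate shows inhibition of at least 40%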;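 further: 0% = neutral control wells and 100% = positive control wells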
# INS-1E GSIS act = GLuc luminescence reporter in INS-1E cells, primary screen for activators of glucose-dependent secretion of insulin; activation, % at 16.6 µM; INS-1E GLuc reporter insulin secretion, 2-3 h; actives 0.61% (n = 370,000);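 active means lowest replicate activation of at least 40%, so every replicate reaches that level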;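 further: 0% = median of neutral control wells and 100% = median of IBMX positive control wells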
# Ecoli rRNA inh = reduced GFP signal of wild-type E. coli, primary screen, bacterial rRNA inhibitor project, GFP/RFP fluorescence, OD600, single point; E. coli WT GFP vs humanized-ribosome RFP mutants, 24 h; active compounds read low; DMSO median 0, no signal -100; AID 720706, 2013; actives 1.6% (n = 350,000); GFP signal change (wild-type ribosome), % (test concentration not listed);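 active means significant combined selectivity score with lowered wild-type GFP, culture density cut under 30%, mutant RFP and density less affected; inactive means any of these conditions unmet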
# CaV13 ICDI inh = Primary screen for inhibitors of IQ motif and Ca2+-dependent inactivation inhibitor domain binding in CACNA1D, Förster resonance energy transfer in living cells, …. HEK cells, CFP/YFP FRET ICDI-IQ, plate reader, 10 min; percent FRET-ratio fall versus neutral wells. inhibition, % at 12.3 µM. actives 0.098% (n = 340,000). AID 743397;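 active means mean replicate inhibition of at least 30% and at least 1% of replicates passing that level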;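 further: 0% = median of the neutral control wells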
# DENV2 CPE = inhibitors of DENV2 cytopathic effect, primary screen, cell-based, plate reader, single concentration | DENV2-infected cells, cytopathic effect rescue | CPE inhibition, % at 9.99 µM | actives 1.7% (n = 350,000) | AID 651640, 2012; in the data active means CPE inhibition above about 20%, passing the limit was not always enough; tested in BHK-21 cells;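 further: 0% = median of neutral control wells and 100% = median of positive control wells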
# ERAP1 HTS inh = human ERAP1 aminopeptidase inhibitors, primary screen, biochemical, single point, plate reader; inhibition, % at 10.7 µM; recombinant ERAP1, Leu-AMC fluorescence, 60 min; Endoplasmic reticulum aminopeptidase 1 (Homo sapiens), Q9NZ08; AID 652197, 2013; actives 0.15% (n = 340,000);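 active means mean replicate inhibition of at least 30%, or all replicates individually reaching that 30% level; inactive means mean below 30% and not every replicate reaching it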;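 further: 0% = neutral control wells and 100% = L-leucinethiol positive control wells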
# Target sequence (Q9NZ08 whole entry, looked up): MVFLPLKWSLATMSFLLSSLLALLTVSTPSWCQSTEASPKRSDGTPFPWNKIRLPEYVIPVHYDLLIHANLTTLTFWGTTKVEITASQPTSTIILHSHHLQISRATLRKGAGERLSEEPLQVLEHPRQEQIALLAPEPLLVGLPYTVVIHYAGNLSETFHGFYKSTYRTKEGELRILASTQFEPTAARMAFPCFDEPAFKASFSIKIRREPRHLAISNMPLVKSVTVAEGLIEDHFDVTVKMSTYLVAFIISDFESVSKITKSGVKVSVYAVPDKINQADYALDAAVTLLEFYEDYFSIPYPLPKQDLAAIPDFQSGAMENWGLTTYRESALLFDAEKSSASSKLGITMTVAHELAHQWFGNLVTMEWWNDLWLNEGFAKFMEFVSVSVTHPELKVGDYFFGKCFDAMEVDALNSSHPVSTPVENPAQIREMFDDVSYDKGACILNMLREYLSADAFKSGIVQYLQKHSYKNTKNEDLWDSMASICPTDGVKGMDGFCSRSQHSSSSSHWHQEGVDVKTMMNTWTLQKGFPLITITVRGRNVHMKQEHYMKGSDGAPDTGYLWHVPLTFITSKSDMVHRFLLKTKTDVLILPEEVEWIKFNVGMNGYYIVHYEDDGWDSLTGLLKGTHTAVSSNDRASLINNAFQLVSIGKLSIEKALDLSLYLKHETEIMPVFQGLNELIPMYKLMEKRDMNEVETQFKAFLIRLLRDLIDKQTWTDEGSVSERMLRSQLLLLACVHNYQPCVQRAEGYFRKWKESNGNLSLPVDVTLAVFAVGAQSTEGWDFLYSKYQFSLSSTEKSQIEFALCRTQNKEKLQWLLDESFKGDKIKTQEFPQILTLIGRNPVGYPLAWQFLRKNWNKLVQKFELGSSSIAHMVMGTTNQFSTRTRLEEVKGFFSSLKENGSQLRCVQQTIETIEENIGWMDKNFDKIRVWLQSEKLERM
# An asterisk follows results filed as active; u = inconclusive; x = no result shown. Hits are enriched below; roughly 3.2% of the tested compounds scored in any of these assays.
SMILES,PGC1a acetyl inh,INS-1E GSIS act,Ecoli rRNA inh,CaV13 ICDI inh,DENV2 CPE,ERAP1 HTS inh
NCCCn1c(C(=O)c2cc(Cl)c(N)c(Cl)c2)c2ccc([N+](=O)[O-])cc2[n+]1[O-],54.4*,-5.4,-5.1,-6.2,1.0,x
COC(=O)c1c(NC(=O)c2cccc([N+](=O)[O-])c2)sc(C(N)=O)c1C,x,9.3,17.6,10.1,x,-5.5
C[C@H](CO)N1C[C@H](C)[C@H](CN(C)C(=O)NC2CCCCC2)OCCCC[C@H](C)Oc2ccc(NC(=O)Nc3ccc(F)cc3)cc2C1=O,-11.5,1.6,-3.6,x,-0.6,-0.3
COc1cc(/C=N/NC(=S)NC2CC3CCC2C3)ccc1O (stereo not given),7.0,8.5,-25.9*,-4.8,4.6,x
C[C@@H]1CCCCO[C@@H](CN(C)C(=O)CCCN(C)C)[C@H](C)CN([C@H](C)CO)C(=O)c2cc(NC(=O)Nc3ccccc3)ccc2O1,5.9,0.1,0.2,x,-1.0,1.4
C#CC[N+](C)(C)CCCCCCCCCC,-12.4,x,x,-5.9,2.7,7.7
Cc1cccc(NCCC#N)c1,1.1,5.2,x,-4.2,x,x
Cc1ccc2[nH]c3ccccc3c(=O)c2c1,-68.0,3.8,1.5,33.9*,3.0,-12.4
COc1ccc(Cc2nnc(-c3ccccc3)o2)cc1,7.3,45.8*,-13.8,-16.5,-0.6,x
C[C@H](NC(=O)C[C@@H]1C=C[C@H](NC(=O)C2CC2)[C@H](CO)O1)c1ccccc1,2.6,21.3,-0.9,x,4.0,-0.8
CCS(=O)(=O)N[C@H]1C=C[C@H](CC(=O)Nc2ccccc2)O[C@H]1CO,x,6.5,-2.0,x,13.7,1.0
CCNc1nn2ccccc2c1/C=C(\C#N)C(=O)OCC,0.6,66.4*,-2.1,-7.5,9.0,2.8
CCS(=O)(=O)c1nc(S(=O)(=O)c2ccc(C)cc2)c(N2CCC(O)CC2)s1,-6.4,41.2*,8.7,-2.5,-6.3,-1.5
Cc1noc(C)c1NC(=O)Nc1ccc2c(c1)C(=O)N([C@@H](C)CO)C[C@@H](C)[C@@H](CN(C)C)OCCCC[C@@H](C)O2,-4.1,18.1,-0.8,x,84.2*,1.8
CCN(C(=O)CN1CCN(c2ccccc2F)CC1)c1c(N)n(Cc2ccccc2)c(=O)[nH]c1=O,-2.3,0.8,6.2,0.9,1.3,4.9
C[C@@H]1CCCCO[C@@H](CN(C)C(=O)Nc2ccc(C(F)(F)F)cc2)[C@@H](C)CN([C@H](C)CO)C(=O)c2cc(NC(=O)C3CCCCC3)ccc2O1,15.2,10.2,3.2,x,27.3*,2.3
O=C(c1ccc(F)cc1)N1CCCCN2[C@H](CO)[C@@H](c3ccc(-c4ccc(F)cc4)cc3)[C@@H]2C1,-2.9,x,x,x,4.4,-3.8
COc1ccc(S(=O)(=O)N(C)C[C@@H]2Oc3ccc(NC(=O)C4CCCCC4)cc3CC(=O)N([C@@H](C)CO)C[C@@H]2C)cc1,1.0,-9.8,-1.3,x,28.0*,1.6
CCCC(=O)N1CC2(C1)CN(C(C)=O)[C@H](CO)c1c2c2ccc(OC)cc2n1C,5.3,30.6,2.7,x,u,0.5
c1ccc(Cc2nnc(-c3ccccc3)o2)cc1,x,29.2,x,x,x,x
COCC(=O)N1C[C@H](C)[C@H](OC)CN(C)C(=O)c2cc(NC(=O)C3CCC3)ccc2OC[C@@H]1C,3.9,5.0,0.4,x,-6.0,-4.9
Cc1ccc(Cl)cc1NC(=O)C[n+]1ccc(Cc2ccc([N+](=O)[O-])cc2)cc1,x,10.3,-51.1,-0.9,-3.7,5.7
Cc1ccccc1S(=O)(=O)NCC[C@H]1CC[C@H](NC(=O)C2CCCC2)[C@@H](CO)O1,-1.1,18.4,1.7,x,7.7,0.7
Cc1ccc([C@@H]2CC=C(C(=O)O)[C@H](c3ccc(C(C)(C)C)cc3)N2S(=O)(=O)c2ccc(C)cc2)cc1,5.7,-23.6,0.5,-9.7,u,1.4
CO[C@H]1CN(C)C(=O)c2cc(NC(=O)Nc3ccccc3)ccc2OC[C@@H](C)NC[C@@H]1C,x,16.8,-0.2,x,25.7*,-3.1
SMILES,PGC1a acetyl inh,INS-1E GSIS act,Ecoli rRNA inh,CaV13 ICDI inh,DENV2 CPE,ERAP1 HTS inh
OCCCNc1ncnc2c1cnn2-c1ccc(Cl)cc1,0.6,38.3,-1.9,-5.7,9.8,-1.5
CCOC(=O)N1CCN(S(=O)(=O)c2ccc(C(=O)NNc3nc4c(C)cc(C)cc4s3)cc2)CC1,23.0,x,x,-10.1,-1.9,0.9
CCS(=O)(=O)N1CCCCN2[C@H](C1)[C@@H](c1ccc(-c3ccc(C#N)cc3)cc1)[C@@H]2CO,8.7,14.9,-2.1,x,41.3*,7.3
CC(=O)c1c(C)[nH]c(C(=O)OCC(=O)N2CCN(c3ccccc3)CC2)c1C,6.1,1.0,1.3,-5.4,u,-2.6
C[C@H](O)C#Cc1ccc([C@H]2[C@@H](CO)N3CCCCN(C(=O)c4ccc(F)cc4)C[C@@H]23)cc1,-14.0,-11.8,-0.2,x,33.5*,1.4
O=C(C[C@@H]1C=C[C@H](NS(=O)(=O)c2ccc(F)cc2)[C@@H](CO)O1)NCCc1ccncc1,2.0,-8.1,0.8,x,u,3.1
O=C(NC1CCCC1)c1nc(-c2c(F)cccc2F)oc1-c1ccccc1,x,8.1,1.4,-11.0,21.7*,-1.3
COCCNc1nc(Oc2ccc(C(N)=O)cc2)c2sccc2n1,x,91.6*,2.4,-4.4,9.8,-0.8
COC(=S)Nc1cccc(C(F)(F)F)c1,-14.2,-17.3,13.8,-4.5,-9.6,1.1
C[C@H](CO)N1C[C@H](C)[C@@H](CN(C)C(=O)Nc2ccccc2)Oc2c(NC(=O)Nc3ccc(F)cc3)cccc2C1=O,0.2,-4.7,-0.3,x,19.2,0.3
